Drawing on PubChem BioAssay AID1347423 (Functional Genomics Laboratory (NCATS/FGL), 2020), this text covers z-score for 105 sequences.

In all, about 52,000 sequences went through this assay and about 210 (0.4%) were called active. This is one part of a sample in which actives are shown more often than they occur. A number with no mark means an inactive call.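 Rule for the calls: active = gene whose silencing raises cell survival under the drug, median off-target-corrected z-score across its silencing RNAs 2 or more; inactive = the rest.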

The nature of the assay: Resistance to Poly (ADP-Ribose) Polymerase inhibitor: Gene Identification via Genome-wide siRNA Screen. The conditions noted are these: mouse BRCA2 R2336H ES cells, olaparib, CellTiter-Glo viability; stronger effect = higher value. The method, boiled down: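 Mouse BRCA2 R2336H ES cells were reverse-transfected with siRNA (20 nM final), treated at 48 h with 500 nM olaparib, and read by CellTiter-Glo after 72 h. Scores: MAD-based z per siRNA, median per gene, seed off-target correction.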
For orientation: Cellular ATP, detected with luciferase, serves as a proxy for viable cell number.
As for GGUGCCUGACCAAAAAGGATT against A830094I09Rik, the z-score is 2.67 (active).

Regarding GGUCAUCUAUCGUGUGCUGTT against Lamb2, the z-score was 1.09.

Regarding GCCCUAGAUCAGGAGAUCATT against Rps17, the z-score was -2.58.

Regarding CGUAAAACUCUUAGGCAUGTT against Npm1, the z-score was 2.54 (active).

With CGGGAACUCACCGAAAAGATT against 4921521N14Rik, the z-score was 0.566.

Consider GGAUCACUACCAUGAAAACTT against Bace1, for which the z-score was -0.551.

For the sequence “CAAACCCAUGUUCUAAAUGTT against Oog3”, the z-score was 0.339.

As for “GGCUCCUUAAAGAUAUGUUTT against Nsmaf”, the z-score is 0.332.

With GGGUUUCUGUUUGAUUCCATT against Gria1, the z-score was 1.91 (active).

For the sequence GGAAAUACGGCUUCAUCUATT against Cyp26a1, the z-score is 0.936.

CCAUCUAUGAUCCCAGAGCTT against Fbxw9: the z-score is 0.241.

In the case of GGACGUGACAGACAUUAUUTT against Htr5b, the z-score was -0.897.

Take GCCAUUAAUAAUCAGUACUTT against Sh2bpsm1: the z-score was 0.686.

For “GGUGAUCCUCAUCAUCAGUTT against 2400010G15Rik”, the z-score was 2.76 (active).

For the sequence “GGCUGUAAUGAGGACUGAUTT against Deb1”, the z-score was -1.92.

In the case of GGAUAACCUUAACUUCUGATT against 2810449C13Rik, the z-score is 2.16.

Regarding GGCUGUCUUGAUUUUGAUUTT against C3ar1, the z-score was -0.0188.

Take GCUACUAUAUGCGUUUCUUTT against Fads2: the z-score was 1.88.

In the case of GGAGCCAAGUGUGAUUACATT against Pias3, the z-score was -1.38 (active).

Regarding “GACAAAUAGUGCAGGAGGATT against 2310069N01Rik”, the z-score is 0.444.

Regarding CCUUCUGGUGCUUUUAGAGTT against Tlm, the z-score is 0.431.

Take CCCACUUAUAUAUGUAGUUTT against 2410187C16Rik: the z-score was -0.391.

Consider CCACAAAGAAUGCAUUACUTT against BC022146, for which the z-score is -1.42.

For the sequence GGGUUAUACCAAGUCCAUUTT against Mapk1, the z-score was 3.33 (active).

With “CCCUUGAAGAUCACUUAGCTT against Apln”, the z-score was 0.228.

Turning to “GCAAUGUCGCCAAACGUAATT against Zfpn1a1”, the z-score was -0.213.

For GGAAUUUGAUUCUCUGCCUTT against 6820429M01, the z-score is 0.0636.

Turning to “GGCUGAACUCAAAAAGACGTT against Hand1”, the z-score was 2.07.

As to GGAUUAAUUAAUACUUGGCTT against 3010033P07Rik, the z-score is 0.03.

Consider GGAGAUUGAUGAGCAUGCCTT against Rab40b, for which the z-score was 0.456.

As for GGAACGAUCGAAACAAGAATT against Rarg, the z-score was 3.59 (active).

Take CACUCAGCUCAAUGACCUGTT against Ifna14: the z-score was -0.514.

As for GGCCAAAUCAUGGAUGCAGTT against Comt, the z-score was -1.72.

With “GCCUGUUCCGCCAUUCAUGTT against Fliih”, the z-score was -1.13.

On to CGUGGGAUUUAAUGAUCAATT against Nid2, for which the z-score was 0.787.

Regarding “GCGAGUCGCUCAUAGUGAATT against AW822216”, the z-score was 0.476.

On to GGCAGUGGCUUGGAUAAAUTT against 5730457F11Rik, for which the z-score was 2.83 (active).

Consider GGGAGCUCUAAAAAAAGUGTT against Olfr390, for which the z-score is 0.0742.

Take “GGGUAACAGUGGUGAACCUTT against Col1a1”: the z-score was -1.52.

Turning to GGUCCUUCCUCAGAUCCCUTT against 5730457F11Rik, the z-score was 1.66 (active).

Take UCUGGAGUCUUAUCAAGGATT against 2210020M01Rik: the z-score was -0.752.

Consider GGGACUUUUUUUGAAUCCUTT against Ndrg3, for which the z-score was 0.835.

Take “GGACGAACCUUUAUACCAGTT against Arhgef15”: the z-score was -1.21.

For the sequence “GGAGAAGAAGAAAAGAACATT against Pom121”, the z-score is -3.12.

Turning to GGUUGACAUCGACCAAUCATT against Klhl1, the z-score was 1.3 (active).

On to GCAGCACCUUUGUGGUUCCTT against Ins2, for which the z-score is -0.904.

Take GGCCUAAGGACAAUUAUUUTT against 9130022A01Rik: the z-score was 0.222.

Regarding “CGCCCAGUGCAAUUUUUUCTT against Gm592”, the z-score is -0.745.

In the case of “GGGUUUAAUCAUGAUAGAATT against E130014J05Rik”, the z-score was 3.95 (active).

With GGCCAAGCUGAUCAAUAUATT against Oprd1, the z-score was -0.0592.

For “GGAUUACGGUCACUGCCAUTT against Gabrr2”, the z-score was 1.39.

Consider GGAUUUGGCCAACUCACCCTT against Acpp, for which the z-score is 0.16 (active).

Consider GGACUUAUCGGUUAUCUUUTT against Nap1l2, for which the z-score is 0.654.

For GAAAUCAUCCUGCCCAAAGTT against Vax1, the z-score is 0.607.

Turning to CCUCCACUUACUUUGGGUGTT against Cic, the z-score is 1.48 (active).

“GGCUAAUGUGCUCUCUCAUTT against Olfr644”: the z-score is 1.28.

GCUUUAGAUACGUGAUUAGTT against 5830417C01Rik: the z-score was -1.26.

Regarding GGGUCCCUAAGCAUGUUCCTT against Slfn10, the z-score is 1.48.

As for GGAAGACAUGAAAUUGUUCTT against Psma3, the z-score was -2.92.

As to “GCCAUUAAUCUCACAUGUATT against A930001N09Rik”, the z-score was -0.871.

As to GGAAUUGUACAAAUGACCUTT against Adam29, the z-score was -0.0465 (active).

Turning to GGACACUUAGCAGCAAAGGTT against Lsm7, the z-score is -1.42.

“GGAAAGUUGUAUUUGAUGUTT against Nudt7”: the z-score is 0.299.

With “GCUUGUCUCACACAGCUCUTT against Olfr401”, the z-score is -0.379.

For the sequence GCCUCAGAAAAACAUCUAUTT against BC008103, the z-score was 2.16.

Consider GGAGACGUGUCUGAAAGACTT against Glp2r, for which the z-score is -0.752.

In the case of GCCCGCUCUCGGAUUUUGATT against Htr1b, the z-score was 2.87 (active).

On to GGCCGACAAGCGAUCAAAATT against AU040829, for which the z-score was -0.237.

With CCUCAGAUUUCAACCAUAGTT against 2700087I09Rik, the z-score was 1.64.

As for GUACGUCAUGGGUCACUUCTT against Pomc1, the z-score is -0.0856.

As to GGUGAAAACCCUAACAGUCTT against A130007F10Rik, the z-score is 0.653.

As for GGCAAAAAAAACUGCUAUATT against Gpr128, the z-score is 0.0555 (active).

Take GGAGUGAAAUUUACUGGGUTT against Hdgfrp3: the z-score is 1.78.

Consider CGAUAAUUUGGCUAAGUAUTT against Pip5k3, for which the z-score was 0.0345.

As for CGGCCUAUCUCUUGGUUUATT against Usp18, the z-score is 2.69 (active).

As to GCUCUGCUAGUCAACUGCATT against Nrip2, the z-score is 0.681.

Regarding “GCUUGCAUGUACAGACAUUTT against Olfr517”, the z-score is 1.3.

In the case of GGAAGACCUGAUUGGAAAATT against Trpm1, the z-score is 0.553.

As to GGCUCAAGGACAGAUGAUGTT against Tra1, the z-score is -0.94.

For GGAAGAAUUGAACCACAGGTT against Papolg, the z-score was 0.756.

Take GCAUGCAUGAUGGAUCUUCTT against Gabrb1: the z-score was -2.

On to CCGUGCCAAUAGUUCUGCUTT against Dpp4, for which the z-score is 0.286.

As to GCAAGAGUCUGCUACGACATT against Opn1sw, the z-score was 0.0796.

For “GGAGCCGAGUACAACAUCATT against Galgt1”, the z-score was 0.763.

As to GGCCAGGAGAAGAAGAUACTT against E130014J05Rik, the z-score was 4.51 (active).

For GGAAGUCCGUUUUUAAGAATT against 4732429I09Rik, the z-score is -0.792.

Turning to UAGCCAUCGCUCUUUCUUATT against Olfr594, the z-score is -0.973.

Take GGAUCUUGAAGACCAAAAATT against 9030409G11Rik: the z-score was -0.527.

GCUGUUUUAUCUCCAAUGGTT against Araf1: the z-score was 1.6 (active).

GGCCAAUUUGAAUAAUCUATT against Zfp119: the z-score is 0.0816.

For CCGGGUGCUGUUCUAUAAGTT against Pecam1, the z-score was 0.0651.

Consider GGACAAGGAUAGUAGUAAGTT against Adprt1, for which the z-score is 3.83 (active).

On to “GUUGAGGAUAACAUUGAACTT against MGC102419”, for which the z-score is -0.623.

On to CCGAAAUAAGGCUAGCUCATT against Rfxdc1, for which the z-score is 1.33.

As to “GCUGUUGCUGGCUAUUCUGTT against 5730409G15Rik”, the z-score is 0.298.

As for “GGGCUAAAGUAUAUCCAUUTT against Mapk1”, the z-score was 1.14 (active).

For CCUGAAAAAAUUUAUCGCCTT against Rnf3, the z-score is -0.169.

In the case of GCUGAUGAAGGUGAUACGUTT against Pnma2, the z-score was 0.0302.

Turning to GGAUGAUACUUCAUUACACTT against Ankrd12, the z-score was -0.613.

Take GACCGAGUUCAAAGCGAACTT against Atp5e: the z-score is -2.59.

Turning to CCUAAAUUCGGUUUGAAUCTT against Fath, the z-score is 2.74 (active).

Regarding GGAUCCUUCAGCAUUCUUATT against Egr2, the z-score was -0.406.

As for GCAAUCAUUAAGCAGAUCATT against Prkce, the z-score is -2.49.

For GGACAGUGUUUACAAACUUTT against Fbxw7, the z-score is 0.328.

On to CGAUGUUUUCAUGAACGACTT against 0610012D17Rik, for which the z-score was 0.421.
